# Measurements taken from PubChem BioAssay (EPA / NIEHS).
# Inconclusive results are not listed. Active and inactive are the calls of the source. Rule for the calls, unless noted: active = hit-call score of the fitted dose curve at least 0.9, where 1 is the maximum; inactive = score below 0.9.
# Legend:
# [1] = molecular target: Hepatocyte nuclear factor 3-beta (Homo sapiens) (UniProt Q9Y261); test: ATG_FoxA2_CIS: Attagene CIS-FACTORIAL HepG2 Assay for human Forkhead box A2 (FOXA2) (AID 2282942); conditions: HepG2 cis-reporter transcription factor activity, 24 h; actives raise or lower the signal
# Hepatocyte nuclear factor 3-beta (Homo sapiens), sequence (Q9Y261 whole entry, looked up): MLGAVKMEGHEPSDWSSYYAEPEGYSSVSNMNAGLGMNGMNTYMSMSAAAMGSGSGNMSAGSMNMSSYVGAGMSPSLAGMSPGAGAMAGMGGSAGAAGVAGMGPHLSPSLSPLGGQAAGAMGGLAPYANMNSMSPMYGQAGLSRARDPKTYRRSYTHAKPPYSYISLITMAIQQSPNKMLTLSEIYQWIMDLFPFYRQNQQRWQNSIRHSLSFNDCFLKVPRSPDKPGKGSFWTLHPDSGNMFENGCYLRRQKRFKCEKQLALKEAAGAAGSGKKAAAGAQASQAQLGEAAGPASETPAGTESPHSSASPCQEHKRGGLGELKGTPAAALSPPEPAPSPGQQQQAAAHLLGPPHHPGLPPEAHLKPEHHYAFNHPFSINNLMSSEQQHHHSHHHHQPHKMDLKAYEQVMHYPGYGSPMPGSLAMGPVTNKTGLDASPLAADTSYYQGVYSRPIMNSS
# How it was run: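 In transiently transfected human HepG2 cells, promoter-driven reporter mRNA levels after 24 h chemical exposure are determined via RT-PCR with capillary electrophoresis. DMSO serves as baseline for bidirectional fitting.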
# [2] = ATG_M_32_CIS: Attagene CIS-FACTORIAL HepG2 Assay for M32 Transcription Factor (Internal Marker) (AID 2282949); conditions: HepG2 Attagene cis-factorial M32 reporter, mRNA; actives raise or lower the signal;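 note: background control marker of the multiplexed CIS panel rather than a real target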
# How it was run: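 Fluorescent capillary electrophoresis peaks of HpaI-digested, FAM-labelled RT-PCR reporter products give the signal. Source: transiently transfected human liver HepG2 cells, 24 h after chemical dosing; bidirectional fitting against DMSO.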
# [3] = molecular target: Hypoxia-inducible factor 1-alpha (Homo sapiens) (UniProt Q16665); test: ATG_HIF1a_CIS: Attagene CIS-FACTORIAL HepG2 Assay for human Hypoxia Inducible Factor 1 (HIF1A) (AID 2282951); conditions: HepG2 Attagene cis-factorial HIF1a reporter transcription; actives raise or lower the signal
# Hypoxia-inducible factor 1-alpha (Homo sapiens), sequence (Q16665 whole entry, looked up): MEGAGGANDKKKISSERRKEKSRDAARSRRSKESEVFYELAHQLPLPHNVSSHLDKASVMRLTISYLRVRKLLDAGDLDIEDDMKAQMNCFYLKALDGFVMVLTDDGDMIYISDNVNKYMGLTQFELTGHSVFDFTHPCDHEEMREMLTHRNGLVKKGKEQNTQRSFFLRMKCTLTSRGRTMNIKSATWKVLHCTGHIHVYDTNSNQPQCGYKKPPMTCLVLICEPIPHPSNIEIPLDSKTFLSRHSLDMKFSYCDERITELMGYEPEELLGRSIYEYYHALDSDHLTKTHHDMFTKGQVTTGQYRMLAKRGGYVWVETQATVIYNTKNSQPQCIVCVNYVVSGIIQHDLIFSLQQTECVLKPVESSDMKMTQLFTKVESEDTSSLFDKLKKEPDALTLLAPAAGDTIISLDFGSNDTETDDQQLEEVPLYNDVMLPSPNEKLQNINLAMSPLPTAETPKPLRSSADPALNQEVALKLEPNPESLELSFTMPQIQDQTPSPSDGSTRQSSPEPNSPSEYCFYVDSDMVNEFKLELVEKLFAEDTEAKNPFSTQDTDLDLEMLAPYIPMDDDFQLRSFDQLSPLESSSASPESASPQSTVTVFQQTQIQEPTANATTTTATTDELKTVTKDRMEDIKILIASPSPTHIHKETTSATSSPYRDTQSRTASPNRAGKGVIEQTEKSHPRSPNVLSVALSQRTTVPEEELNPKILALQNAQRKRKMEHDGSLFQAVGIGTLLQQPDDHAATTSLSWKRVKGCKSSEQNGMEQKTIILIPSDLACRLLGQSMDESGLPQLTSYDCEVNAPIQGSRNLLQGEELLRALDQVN
# How it was run: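 In this multiplexed cell assay, HepG2 cells bearing transfected cis reporters are dosed for 24 h and reporter mRNA is read by RT-PCR plus capillary electrophoresis; signal increases and decreases are both scored against DMSO.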
# [4] = molecular target: Heat shock factor protein 1 (Homo sapiens) (UniProt Q00613); test: ATG_HSE_CIS: Attagene CIS-FACTORIAL HepG2 Assay for human Heat Shock Transcription Factor 1 (HSE) (AID 2282953); conditions: HepG2 HSE cis-reporter, Attagene RNA transcription; actives raise or lower the signal
# Heat shock factor protein 1 (Homo sapiens), sequence (Q00613 whole entry, looked up): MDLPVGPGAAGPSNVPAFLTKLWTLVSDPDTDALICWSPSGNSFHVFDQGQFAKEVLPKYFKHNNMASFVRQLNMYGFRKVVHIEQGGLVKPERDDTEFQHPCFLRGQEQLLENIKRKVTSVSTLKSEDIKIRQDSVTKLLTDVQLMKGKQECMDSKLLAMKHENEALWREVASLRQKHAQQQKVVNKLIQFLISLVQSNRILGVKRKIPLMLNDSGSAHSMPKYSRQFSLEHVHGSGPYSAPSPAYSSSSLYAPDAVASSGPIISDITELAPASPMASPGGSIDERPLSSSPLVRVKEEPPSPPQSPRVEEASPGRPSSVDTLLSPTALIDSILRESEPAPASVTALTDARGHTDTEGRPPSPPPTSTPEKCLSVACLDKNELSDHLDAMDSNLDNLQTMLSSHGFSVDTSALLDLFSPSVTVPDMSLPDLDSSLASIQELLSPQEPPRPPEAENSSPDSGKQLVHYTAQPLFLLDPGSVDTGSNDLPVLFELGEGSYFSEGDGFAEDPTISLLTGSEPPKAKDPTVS
# How it was run: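 HepG2 cells transfected with cis-promoter reporter units sensing endogenous transcription factor activity; reporter mRNA quantified 24 h post-dose by RT-PCR and capillary electrophoresis of 6-FAM-labelled products. Bidirectional fitting against DMSO.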
# [5] = ATG_RORE_CIS: Attagene CIS-FACTORIAL HepG2 Assay for human RAR-related Orphan Receptor Element (RORE) (AID 2282959); conditions: HepG2 Attagene cis-factorial RORE reporter, mRNA; actives raise or lower the signal
# How it was run: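 Fluorescence intensity of reporter-specific cDNA fragments, separated by capillary electrophoresis, gives the signal. Source: HepG2 liver cells transiently transfected with cis-element reporters and exposed 24 h; DMSO-normalized bidirectional fit.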
# [6] = ATG_TAL_CIS: Attagene CIS-FACTORIAL HepG2 Assay for human TAL Basal Promoter (AID 2282966); conditions: HepG2 Attagene cis-factorial TAL promoter reporter; actives raise or lower the signal;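 note: background control endpoint measuring basal TAL promoter reporter mRNA not a specific factor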
# How it was run: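 HepG2 cells transiently transfected with multiplexed cis-promoter reporter units, dosed 24 h. Reporter mRNA quantified by RT-PCR, 6-FAM labelling, HpaI digestion and capillary electrophoresis; TAL basal promoter serves as background control, fitted bidirectionally versus DMSO.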
# [7] = ATG_TGFb_CIS: Attagene CIS-FACTORIAL HepG2 Assay for human Transforming Growth Factor (TGF) (AID 2282967); conditions: HepG2 Attagene CIS TGFb reporter, mRNA transcription; actives raise or lower the signal
# How it was run: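 HepG2 cells transiently transfected with cis-promoter-driven multiple reporter units measure endogenous TF activity; reporter mRNA quantified at 24 h by RT-PCR, FAM labeling, HpaI digestion and capillary electrophoresis. Bidirectional fit vs DMSO.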
# [8] = molecular target: X-box-binding protein 1 (Homo sapiens) (UniProt P17861); test: ATG_Xbp1_CIS: Attagene CIS-FACTORIAL HepG2 Assay for human X-box Binding Protein 1 (XBP1) (AID 2282972); conditions: HepG2 XBP1 cis-element reporter, Attagene multiplex; actives raise or lower the signal
# X-box-binding protein 1 (Homo sapiens), sequence (P17861 whole entry, looked up): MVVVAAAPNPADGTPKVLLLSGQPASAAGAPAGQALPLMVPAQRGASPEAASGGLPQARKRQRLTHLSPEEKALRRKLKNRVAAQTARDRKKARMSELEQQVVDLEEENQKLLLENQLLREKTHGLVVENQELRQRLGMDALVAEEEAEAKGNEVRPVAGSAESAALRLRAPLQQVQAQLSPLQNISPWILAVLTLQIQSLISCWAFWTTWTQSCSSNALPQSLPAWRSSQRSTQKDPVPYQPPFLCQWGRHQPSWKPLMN
# How it was run: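 HepG2 cells transiently transfected with cis-regulated multiple reporter transcription units; endogenous transcription factor activity measured 24 hours after chemical dosing. Reporter mRNA quantified by RT-PCR, 6-FAM primer extension, HpaI digestion and capillary electrophoresis; bidirectional fitting versus DMSO.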
# [9] = molecular target: Transcriptional activator Myb (Homo sapiens) (UniProt P10242); test: ATG_Myb_CIS: Attagene CIS-FACTORIAL HepG2 Assay for human Myeloblastosis (Myb) Proto-Oncogene Transcription Factor (AID 2282986); conditions: HepG2 Attagene CIS-FACTORIAL Myb reporter transcription; actives raise or lower the signal
# Transcriptional activator Myb (Homo sapiens), sequence (P10242 whole entry, looked up): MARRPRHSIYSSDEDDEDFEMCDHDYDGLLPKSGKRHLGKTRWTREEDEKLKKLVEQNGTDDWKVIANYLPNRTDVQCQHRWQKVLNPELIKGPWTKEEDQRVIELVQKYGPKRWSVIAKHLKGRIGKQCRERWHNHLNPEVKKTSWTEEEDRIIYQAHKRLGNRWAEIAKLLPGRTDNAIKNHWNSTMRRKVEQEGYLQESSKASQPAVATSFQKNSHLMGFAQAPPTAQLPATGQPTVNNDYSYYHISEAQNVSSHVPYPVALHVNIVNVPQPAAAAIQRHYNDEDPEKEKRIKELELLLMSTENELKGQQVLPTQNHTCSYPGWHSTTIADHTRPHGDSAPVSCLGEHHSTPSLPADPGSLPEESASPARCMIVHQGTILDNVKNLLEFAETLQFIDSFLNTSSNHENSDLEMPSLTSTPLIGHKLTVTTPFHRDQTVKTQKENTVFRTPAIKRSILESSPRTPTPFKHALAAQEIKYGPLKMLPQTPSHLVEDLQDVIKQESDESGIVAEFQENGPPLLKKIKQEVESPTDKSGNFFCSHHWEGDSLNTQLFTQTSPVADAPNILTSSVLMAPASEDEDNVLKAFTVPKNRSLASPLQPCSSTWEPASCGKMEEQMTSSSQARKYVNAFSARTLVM
# How it was run: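 Fluorescence signals from capillary electrophoresis of RT-PCR-amplified reporter cDNA give the read-out. Cells: HepG2 transfected with multiple cis-regulated reporter units. Exposure lasts 24 hours; DMSO defines baseline for gain or loss of signal.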
# [10] = molecular target: Myc proto-oncogene protein (Homo sapiens) (UniProt P01106); test: ATG_Myc_CIS: Attagene CIS-FACTORIAL HepG2 Assay for human Myelocytomatosis (Myc) Proto-Oncogene Transcription Factor (AID 2282990); conditions: HepG2, Attagene cis-reporter transcription factor activity; actives raise or lower the signal
# Myc proto-oncogene protein (Homo sapiens), sequence (P01106 whole entry, looked up): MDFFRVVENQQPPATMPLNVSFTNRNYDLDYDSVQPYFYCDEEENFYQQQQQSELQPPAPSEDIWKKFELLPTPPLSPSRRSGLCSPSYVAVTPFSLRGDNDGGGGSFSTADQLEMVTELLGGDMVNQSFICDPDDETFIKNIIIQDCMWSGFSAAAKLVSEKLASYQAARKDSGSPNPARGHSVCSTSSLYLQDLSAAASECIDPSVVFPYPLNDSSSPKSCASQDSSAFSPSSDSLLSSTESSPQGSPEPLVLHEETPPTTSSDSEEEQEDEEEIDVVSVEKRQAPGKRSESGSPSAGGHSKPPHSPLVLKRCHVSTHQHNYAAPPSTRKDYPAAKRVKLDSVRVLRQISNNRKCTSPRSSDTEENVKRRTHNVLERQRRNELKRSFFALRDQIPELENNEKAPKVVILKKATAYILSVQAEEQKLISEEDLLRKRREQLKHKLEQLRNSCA
# How it was run: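 HepG2 cells transiently transfected with multiple cis-promoter-driven reporter transcription units, so endogenous TF activity is read. After 24 h compound exposure, reporter mRNA was quantified by RT-PCR, 6-FAM labelling, HpaI digestion and capillary electrophoresis; bidirectional fit versus DMSO.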
# [11] = molecular target: Cellular tumor antigen p53 (Homo sapiens) (UniProt P04637); test: ATG_p53_CIS: Attagene CIS-FACTORIAL HepG2 Assay for human p53 Transcription Factor (AID 2282994); conditions: HepG2 p53 cis-element reporter, Attagene mRNA; actives raise or lower the signal
# Cellular tumor antigen p53 (Homo sapiens), sequence (P04637 whole entry, looked up): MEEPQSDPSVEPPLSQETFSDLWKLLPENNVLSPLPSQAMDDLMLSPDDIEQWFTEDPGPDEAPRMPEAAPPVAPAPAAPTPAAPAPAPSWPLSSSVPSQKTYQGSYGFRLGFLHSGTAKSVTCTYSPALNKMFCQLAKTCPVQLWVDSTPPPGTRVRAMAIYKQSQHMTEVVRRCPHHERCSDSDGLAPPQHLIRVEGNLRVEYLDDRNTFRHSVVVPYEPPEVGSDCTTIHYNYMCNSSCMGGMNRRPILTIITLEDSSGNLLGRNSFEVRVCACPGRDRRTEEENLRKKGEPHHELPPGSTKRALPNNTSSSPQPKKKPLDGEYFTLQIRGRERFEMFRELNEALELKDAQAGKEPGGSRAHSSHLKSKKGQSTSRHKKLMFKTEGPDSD
# How it was run: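 HepG2 cells transiently transfected with multiplexed cis-regulated reporter transcription units read endogenous TF activity. After 24 h compound exposure, reporter mRNA was quantified by RT-PCR, fluorescent labelling, HpaI digestion and capillary electrophoresis; bidirectional fits versus DMSO baseline.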
# [12] = molecular target: Nuclear receptor subfamily 1 group I member 2 (Homo sapiens) (UniProt O75469); test: ATG_PXR_TRANS: Attagene TRANS-FACTORIAL HepG2 Assay for human Pregnane X Receptor (PXR) (AID 2283008; active = hit-call score of the fitted dose curve at least 0.9, where 1 is the maximum)
# Nuclear receptor subfamily 1 group I member 2 (Homo sapiens), sequence (O75469 whole entry, looked up, the tested form may be a part): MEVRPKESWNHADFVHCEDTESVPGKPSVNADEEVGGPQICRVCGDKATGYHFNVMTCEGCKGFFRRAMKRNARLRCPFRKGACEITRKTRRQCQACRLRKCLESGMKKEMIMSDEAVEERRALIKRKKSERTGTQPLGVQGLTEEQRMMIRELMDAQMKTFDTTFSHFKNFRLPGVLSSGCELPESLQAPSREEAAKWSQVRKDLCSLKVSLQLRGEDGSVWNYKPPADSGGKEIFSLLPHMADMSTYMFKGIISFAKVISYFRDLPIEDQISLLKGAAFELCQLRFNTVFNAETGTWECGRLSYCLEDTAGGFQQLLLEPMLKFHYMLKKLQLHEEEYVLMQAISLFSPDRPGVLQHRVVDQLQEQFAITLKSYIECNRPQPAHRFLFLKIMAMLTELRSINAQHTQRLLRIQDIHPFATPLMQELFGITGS
# How it was run: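 HepG2 cells transiently transfected with multiple reporter units, here a PXR-GAL4 chimera driving a GAL4-UAS reporter; 24 h compound exposure. Reporter mRNA measured by RT-PCR, FAM labelling and capillary electrophoresis; gain of signal fitted against DMSO baseline.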
# [13] = ATG_XTT_Cytotoxicity: Cytotoxicity Assessment in the Attagene TRANS-FACTORIAL HepG2 Assay (AID 2283584; active = hit-call score of the fitted dose curve at least 0.9, where 1 is the maximum)
# How it was run: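 HepG2 cells transiently transfected with GAL4-UAS multiple reporter units, dosed 24 h; cytotoxicity read by XTT as loss of signal versus DMSO baseline.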
# [14] = molecular target: Hepatocyte nuclear factor 6 (Homo sapiens) (UniProt Q9UBC0); test: ATG_HNF6_CIS: Attagene CIS-FACTORIAL HepG2 Assay for human Hepatocyte Nuclear Factor 6 (HNF6) (AID 2282952); conditions: HepG2 Attagene cis-factorial HNF6 reporter transcription; actives raise or lower the signal
# Hepatocyte nuclear factor 6 (Homo sapiens), sequence (Q9UBC0 whole entry, looked up, the tested form may be a part): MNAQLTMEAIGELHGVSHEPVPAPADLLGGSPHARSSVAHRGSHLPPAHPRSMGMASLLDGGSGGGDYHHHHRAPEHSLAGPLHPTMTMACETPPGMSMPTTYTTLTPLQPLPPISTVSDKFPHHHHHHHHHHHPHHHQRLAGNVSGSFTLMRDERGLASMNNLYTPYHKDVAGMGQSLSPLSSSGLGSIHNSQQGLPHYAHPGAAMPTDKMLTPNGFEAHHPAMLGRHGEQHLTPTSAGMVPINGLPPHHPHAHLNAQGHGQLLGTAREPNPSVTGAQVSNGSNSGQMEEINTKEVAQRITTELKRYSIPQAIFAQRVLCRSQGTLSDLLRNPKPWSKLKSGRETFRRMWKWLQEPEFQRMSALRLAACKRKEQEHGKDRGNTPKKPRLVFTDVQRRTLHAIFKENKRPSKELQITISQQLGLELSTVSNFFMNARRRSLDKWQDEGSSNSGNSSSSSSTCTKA
# How it was run: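 HepG2 cells transiently transfected with cis-element-driven multiplexed reporter units measuring endogenous transcription factor activity. After 24 h exposure, reporter mRNA quantified by RT-PCR, FAM-labelled fragments and capillary electrophoresis; bidirectional fitting versus DMSO.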
# [15] = ATG_M_32_TRANS: Attagene TRANS-FACTORIAL HepG2 Assay for M32 Transcription Factor (Internal Marker) (AID 2282984; active = hit-call score of the fitted dose curve at least 0.9, where 1 is the maximum;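 note: transcript level of a background control reporter unit measured by RT-PCR and capillary electrophoresis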); conditions: HepG2 Attagene TRANS M32 internal marker reporter
# How it was run: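 Human hepatoma HepG2, transient MRTU transfection, 24 h treatment. RNA → RT-PCR → fluorescent primer extension → HpaI digest (2 h, 37 C) → CE. Positive-direction fit vs DMSO.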
# [16] = molecular target: Nuclear respiratory factor 1 (Homo sapiens) (UniProt Q16656); test: ATG_NRF1_CIS: Attagene CIS-FACTORIAL HepG2 Assay for human Nuclear Respiratory Factor 1 (NRF1) Orphan Gene (AID 2282987); conditions: HepG2 NRF1 cis-element reporter, Attagene multiplex; actives raise or lower the signal
# Nuclear respiratory factor 1 (Homo sapiens), sequence (Q16656 whole entry, looked up): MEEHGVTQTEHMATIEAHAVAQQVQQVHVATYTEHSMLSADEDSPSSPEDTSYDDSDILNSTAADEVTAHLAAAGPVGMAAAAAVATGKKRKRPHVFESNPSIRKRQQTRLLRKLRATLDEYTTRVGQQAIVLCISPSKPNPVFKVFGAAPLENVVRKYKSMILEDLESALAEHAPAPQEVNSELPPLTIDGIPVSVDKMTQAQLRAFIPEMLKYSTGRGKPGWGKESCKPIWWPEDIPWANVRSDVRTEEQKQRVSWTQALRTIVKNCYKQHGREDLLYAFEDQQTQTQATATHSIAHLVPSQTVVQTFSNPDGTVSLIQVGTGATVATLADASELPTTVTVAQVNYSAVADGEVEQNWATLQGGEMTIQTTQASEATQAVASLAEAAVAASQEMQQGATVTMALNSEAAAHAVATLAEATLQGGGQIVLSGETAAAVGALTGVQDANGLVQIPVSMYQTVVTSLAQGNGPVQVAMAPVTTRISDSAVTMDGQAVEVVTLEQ
# How it was run: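 Transcriptional reporter readout, one component of a 52-endpoint multiplexed HepG2 panel. Exposure 24 h; mRNA detected via RT-PCR and fluorescent capillary electrophoresis; fitting in both directions against DMSO.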
# [17] = ATG_NFI_CIS: Attagene CIS-FACTORIAL HepG2 Assay for human Nuclear Factor I (NFI) (AID 2282989); conditions: HepG2 cis-regulatory reporter, NFI response element transcription; actives raise or lower the signal
# How it was run: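 Endogenous TF activity in HepG2 cells transiently transfected with cis-element-driven multiplexed reporter units, read 24 h after dosing. Reporter mRNA quantified by RT-PCR, 6-FAM labelling, HpaI digestion and capillary electrophoresis; bidirectional fit versus DMSO.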
# [18] = ATG_NRF2_ARE_CIS: Attagene CIS-FACTORIAL HepG2 Assay for human Nuclear Factor Erythroid 2 Related Factor 2 (NFR2) response to Antioxidant Response Elements (ARE) (AID 2282992); conditions: HepG2 Attagene ARE/NRF2 reporter, transcription factor activity; actives raise or lower the signal;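 for AC50: reporter mRNA level measured by RT-PCR and capillary electrophoresis fluorescence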
# How it was run: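 HepG2 cells transiently transfected with multiplexed cis-regulated reporter transcription units measure endogenous transcription factor activity. Reporter mRNA at 24 h is quantified by RT-PCR, fluorescent labelling and capillary electrophoresis, with bidirectional fitting relative to DMSO.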
# [19] = ATG_NF_kB_CIS: Attagene CIS-FACTORIAL HepG2 Assay for human Nuclear Factor Kappa B (NF-kB) (AID 2282991); conditions: HepG2 Attagene cis-factorial NF-kB reporter mRNA; actives raise or lower the signal
# How it was run: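 HepG2, transient multi-reporter transfection, cis promoter elements (endogenous TFs). 24 h exposure. Total RNA → RT → PCR → 6-FAM label → HpaI → CE. Gain/loss vs DMSO.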
smiles,measurement,setting,value
O=C1Nc2ccc(Cl)cc2C(c2ccccc2)=NC1O (centres undefined),outcome,[1],inactive
same,outcome,[2],inactive
same,outcome,[3],inactive
same,outcome,[4],inactive
same,outcome,[5],inactive
same,outcome,[6],inactive
same,outcome,[7],inactive
same,outcome,[8],inactive
same,outcome,[9],inactive
same,outcome,[10],inactive
same,outcome,[11],inactive
same,outcome,[12],inactive
same,outcome,[13],inactive
CCC(C)(C)O,outcome,[1],inactive
same,outcome,[2],inactive
same,outcome,[3],inactive
same,outcome,[14],inactive
same,outcome,[4],inactive
same,outcome,[5],inactive
same,outcome,[6],inactive
same,outcome,[7],inactive
same,outcome,[8],inactive
same,outcome,[15],inactive
same,outcome,[9],inactive
same,outcome,[16],inactive
same,outcome,[17],inactive
same,outcome,[10],inactive
same,outcome,[18],inactive
same,outcome,[12],inactive
same,outcome,[13],inactive
N#Cc1cc(I)c(O)c(I)c1,outcome,[2],inactive
same,outcome,[3],inactive
same,outcome,[14],inactive
same,outcome,[4],inactive
same,outcome,[5],inactive
same,outcome,[6],inactive
same,outcome,[7],inactive
same,AC50,[8],33.6 µM (active)
same,outcome,[15],inactive
same,outcome,[9],inactive
same,outcome,[16],inactive
same,outcome,[17],inactive
same,outcome,[10],inactive
same,outcome,[19],inactive
same,outcome,[11],inactive
same,outcome,[12],inactive
same,outcome,[13],inactive
Cc1ncc(C[n+]2csc(CCO)c2C)c(N)n1,outcome,[1],inactive
same,outcome,[2],inactive
same,outcome,[14],inactive
same,outcome,[5],inactive
same,outcome,[7],inactive
same,outcome,[8],inactive
same,outcome,[9],inactive
same,outcome,[16],inactive
same,outcome,[17],inactive
same,outcome,[10],inactive
same,outcome,[19],inactive
same,outcome,[18],inactive
same,outcome,[11],inactive
C=CC(=O)OCC(CC)CCCC (centres undefined),outcome,[2],inactive
same,outcome,[3],inactive
same,outcome,[14],inactive
same,outcome,[4],inactive
same,outcome,[5],inactive
same,outcome,[6],inactive
same,outcome,[7],inactive
same,outcome,[8],inactive
same,outcome,[15],inactive
same,outcome,[9],inactive
same,outcome,[16],inactive
same,outcome,[17],inactive
same,outcome,[10],inactive
same,outcome,[19],inactive
same,AC50,[18],100 µM (active)
same,outcome,[11],inactive
same,outcome,[12],inactive
same,outcome,[13],inactive
O=C(NCNC(=O)NC1C(=O)NC(=O)N1CO)NC1C(=O)NC(=O)N1CO (centres undefined),outcome,[1],inactive
same,outcome,[2],inactive
same,outcome,[14],inactive
same,outcome,[4],inactive
same,outcome,[5],inactive
same,outcome,[6],inactive
same,AC50,[7],100 µM (active)
same,AC50,[8],151 µM (active)
same,outcome,[9],inactive
same,outcome,[16],inactive
same,outcome,[17],inactive
same,outcome,[10],inactive
same,outcome,[11],inactive
same,outcome,[12],inactive
same,outcome,[13],inactive
CC1(C)C(=O)NC(=O)NC1=O,outcome,[2],inactive
same,outcome,[3],inactive
same,outcome,[14],inactive
same,outcome,[4],inactive
same,outcome,[5],inactive
same,outcome,[6],inactive
same,outcome,[7],inactive
same,outcome,[8],inactive
same,outcome,[15],inactive
same,outcome,[9],inactive
same,outcome,[16],inactive
same,outcome,[17],inactive
same,outcome,[10],inactive
same,outcome,[19],inactive
same,outcome,[18],inactive
same,outcome,[11],inactive
same,outcome,[12],inactive
same,outcome,[13],inactive
CCOP(=O)(OCC)Oc1ccc([N+](=O)[O-])cc1,outcome,[1],inactive
same,outcome,[2],inactive
same,outcome,[3],inactive
same,outcome,[14],inactive
same,outcome,[4],inactive
same,outcome,[5],inactive
same,outcome,[7],inactive
same,outcome,[8],inactive
same,outcome,[15],inactive
same,outcome,[9],inactive
same,outcome,[16],inactive
same,outcome,[17],inactive
same,outcome,[10],inactive
same,outcome,[19],inactive
same,outcome,[18],inactive
same,outcome,[11],inactive
same,outcome,[12],inactive
same,outcome,[13],inactive
